Among the test systems are HCT-15 colon; HT29 colon; SNB-75 CNS; SNB-19 CNS; PC-3 prostate; SK-MEL-5 melanoma; UACC-62 melanoma; LOX IMVI melanoma; SK-MEL-28 melanoma; SK-MEL-2 melanoma; EKVX NSCLC; SN12C renal; UO-31 renal; TK-10 renal; ACHN renal; CAKI-1 renal; A498 renal; CCRF-CEM leukemia; MOLT-4 leukemia.
Holding throughout (experiment): NCI-60 one-dose screen, 48 h (100 = growth as untreated, 0 = no growth, -100 = all killed)
Holding throughout (conditions): 10 µM unless noted

About 83,000 compounds went through this panel and 20% of them were active in at least one assay; those are over-represented in the sample as a whole.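 48-hour exposure, single concentration, 96-well plates; percent growth endpoint where 0 means no net growth. Active: below 10.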 Unmarked numbers belong to inactive results. Active and inactive are the calls of the source.

For the compound `COc1ccc(N2CCN(C3=C(Cl)C(=O)c4ncccc4C3=O)CC2)cc1`, the growth was 17.1% with HCT-15 colon; 87.3% in the assay on HT29 colon; 85.2% in the assay on SNB-75 CNS; 94.7% with SNB-19 CNS; 68.1% in the assay with PC-3 prostate; 95% in the assay on SK-MEL-5 melanoma. For the same compound, the growth in the assay on UACC-62 melanoma is 69.3%; with LOX IMVI melanoma, 21%; in the assay on SK-MEL-28 melanoma, 78.3%; with SK-MEL-2 melanoma, 95.1%; in the assay with EKVX NSCLC it was 99.9%; in the assay with SN12C renal, 84.7%. The growth with UO-31 renal is 19.2%; in the assay on TK-10 renal, 99.6%; with ACHN renal it was -18.7% (active); in the assay with CAKI-1 renal, 32.3%; with A498 renal, 103%; in the assay on CCRF-CEM leukemia it was 6.79% (active). In the assay with MOLT-4 leukemia, the growth is 4.55% (active).

For `COc1ccccc1N1CCN(C2=C(Cl)C(=O)c3ncccc3C2=O)CC1`, the growth with HCT-15 colon was 55.5%; in the assay with HT29 colon, 111%; in the assay with SNB-75 CNS, 86%; in the assay with SNB-19 CNS, 88.8%; in the assay with PC-3 prostate, 79%; in the assay with SK-MEL-5 melanoma, 96.4%. The growth was 83% with UACC-62 melanoma; 50.2% with LOX IMVI melanoma; 95.5% in the assay on SK-MEL-2 melanoma; 98.2% in the assay with EKVX NSCLC; 88.3% in the assay with SN12C renal; 44.5% with UO-31 renal. Moreover, the growth is 148% in the assay with TK-10 renal; 45.7% with ACHN renal; 63.6% with CAKI-1 renal; 115% in the assay with A498 renal; 11.5% with CCRF-CEM leukemia; 38.3% with MOLT-4 leukemia.

As to `CCCCCC[n+]1ccc(SCC(=O)n2ccc3ccccc32)c2ccccc21`, the growth was 94.3% in the assay on HCT-15 colon; 84% with HT29 colon; 100% in the assay with SNB-75 CNS; 86.8% in the assay on SNB-19 CNS; 83.7% in the assay with PC-3 prostate; 88.7% in the assay on SK-MEL-5 melanoma. Moreover, the growth is 73.3% in the assay with UACC-62 melanoma; 91.5% with LOX IMVI melanoma; 106% with SK-MEL-28 melanoma; 94.3% in the assay with SK-MEL-2 melanoma; 83.8% in the assay with EKVX NSCLC; 88.8% in the assay on SN12C renal. The growth in the assay on UO-31 renal is 68.6%; in the assay with TK-10 renal, 108%; in the assay on ACHN renal it was 87.2%; with CAKI-1 renal it was 78.4%; with A498 renal, 115%; with CCRF-CEM leukemia, 77.3%. The growth with MOLT-4 leukemia was 79.4%.

On to `Clc1cccc(/C=N/Nc2nc(N/N=C/c3cccc(Cl)c3)nc(N3CCOCC3)n2)c1`, for which the growth in the assay with HCT-15 colon is -11.1% (active); in the assay with HT29 colon, 8.21% (active); with SNB-75 CNS, 103%; in the assay with SNB-19 CNS, 88%; in the assay on PC-3 prostate, 41.5%; in the assay on SK-MEL-5 melanoma, 44.1%. For the same compound, the growth is 91.7% with UACC-62 melanoma; 32.6% with LOX IMVI melanoma; 29.8% with SK-MEL-28 melanoma; -1.89% (active) with SK-MEL-2 melanoma; 72.2% in the assay with EKVX NSCLC; 59.9% in the assay on SN12C renal. Moreover, the growth in the assay on UO-31 renal was 26.8%; with TK-10 renal, 100%; in the assay with ACHN renal, 25.8%; in the assay on CAKI-1 renal, 37.6%; with A498 renal, 4.3% (active); in the assay on CCRF-CEM leukemia, 24.8%. In addition, in the assay with MOLT-4 leukemia, the growth is 6.04% (active).

Regarding `O=C(CCCCCCNC(=O)C(O)(O)C(F)(F)F)Nc1nc2ccccc2s1`, the growth was 6.75% (active) in the assay on HCT-15 colon; 6.91% (active) in the assay on HT29 colon; 38.9% in the assay on SNB-75 CNS; 17% in the assay on SNB-19 CNS; 34.6% in the assay on PC-3 prostate; -72.5% (active) in the assay on SK-MEL-5 melanoma. In addition, the growth in the assay with UACC-62 melanoma was -62.7% (active); in the assay with LOX IMVI melanoma it was -81.3% (active); in the assay with SK-MEL-28 melanoma, -4.84% (active); with SK-MEL-2 melanoma, -7.95% (active); in the assay on EKVX NSCLC, 27.5%; with SN12C renal, 10.8%. For the same compound, the growth with UO-31 renal was -9.93% (active); in the assay on TK-10 renal, -3.74% (active); with ACHN renal, -22.7% (active); in the assay with CAKI-1 renal, -17.8% (active); in the assay on A498 renal, -21.7% (active); in the assay on CCRF-CEM leukemia, 22.6%. In the assay with MOLT-4 leukemia, the growth is 15.6%.

With `CC(C)Sc1nc(-c2ccccc2)c(C#N)c(N2CCOCC2)n1`, the growth is 80.2% in the assay with HCT-15 colon; 71.8% with HT29 colon; 9.58% (active) in the assay on SNB-75 CNS; 69% in the assay on SNB-19 CNS; 82% in the assay on PC-3 prostate; 95.5% with SK-MEL-5 melanoma. Also, the growth in the assay with UACC-62 melanoma was 91.7%; in the assay with LOX IMVI melanoma, 35.6%; with SK-MEL-28 melanoma it was 88.6%; in the assay on SK-MEL-2 melanoma, 128%; in the assay on EKVX NSCLC, 69.8%; with SN12C renal it was 28.1%. Besides, the growth was 17.9% in the assay on UO-31 renal; 106% in the assay with TK-10 renal; -6.39% (active) in the assay with ACHN renal; 52.1% with CAKI-1 renal; 65.6% in the assay with A498 renal; 75.3% with CCRF-CEM leukemia. Moreover, in the assay on MOLT-4 leukemia, the growth was 93.5%.

For `CCc1cc2c(cc1Cl)nc1c(=O)[nH]c(=O)nc-1n2CCOCC(C)(C)C`, the growth in the assay with HCT-15 colon is 58.3%; with HT29 colon, 58.5%; with SNB-75 CNS it was 97%; in the assay with SNB-19 CNS, 91%; in the assay with PC-3 prostate, 68%; in the assay on SK-MEL-5 melanoma it was 39.6%. The growth in the assay on UACC-62 melanoma is 76.1%; in the assay on LOX IMVI melanoma, 71.9%; in the assay with SK-MEL-28 melanoma it was 97.2%; in the assay on SK-MEL-2 melanoma, 96.6%; in the assay with EKVX NSCLC, 71.2%; in the assay with SN12C renal, 79.8%. Besides, the growth was 44.3% in the assay with UO-31 renal; 160% with TK-10 renal; 65.7% in the assay on ACHN renal; 70.8% in the assay on CAKI-1 renal; 87.6% in the assay with A498 renal; 89.6% in the assay with CCRF-CEM leukemia. In addition, the growth with MOLT-4 leukemia is 69.2%.

Turning to `Brc1ccc2[nH]cc(-c3nn4cc(-c5nccs5)nc4s3)c2c1`, the growth was 10.2% in the assay on HCT-15 colon; 40.9% in the assay on HT29 colon; -1.58% (active) in the assay on SNB-75 CNS; 61.1% in the assay on SNB-19 CNS; 9.64% (active) in the assay with PC-3 prostate; 73.1% in the assay on SK-MEL-5 melanoma. For the same compound, the growth in the assay with UACC-62 melanoma was 79.3%; in the assay on LOX IMVI melanoma it was 8.86% (active); in the assay with SK-MEL-28 melanoma, 49.6%; in the assay on SK-MEL-2 melanoma it was 81.4%; with EKVX NSCLC, 64.9%; with SN12C renal, 71.1%. Further, the growth with UO-31 renal is -48.1% (active); in the assay with ACHN renal, 3.16% (active); in the assay on CAKI-1 renal, -36.8% (active); in the assay with A498 renal, 47.5%; with CCRF-CEM leukemia, 17.1%; in the assay with MOLT-4 leukemia, 16.5%.
